# Source: PubChem BioAssay (NCI)
# Compounds without any hit were thinned out: in the full panel of roughly 83,000, 20% have a hit.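 For each line, cells grew in 96-well plates with the test compound present at a single concentration for 48 hours.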 A number with no mark means an inactive call. The source made the active and inactive calls. Rule for the calls: active = growth percent below 10; inactive = the rest.
# How the values were obtained:
# Experiment in all cases: NCI-60 one-dose screen, 48 h (100 = growth as untreated, 0 = no growth, -100 = all killed)
# Details in all cases: 10 µM unless noted
# HCT-15 colon = tested on: HCT-15 colon
# HT29 colon = tested on: HT29 colon
# SNB-75 CNS = tested on: SNB-75 CNS
# SNB-19 CNS = tested on: SNB-19 CNS
# U251 CNS = tested on: U251 CNS
# PC-3 prostate = tested on: PC-3 prostate
# UACC-62 melanoma = tested on: UACC-62 melanoma
# LOX IMVI melanoma = tested on: LOX IMVI melanoma
# SK-MEL-28 melanoma = tested on: SK-MEL-28 melanoma
# SK-MEL-2 melanoma = tested on: SK-MEL-2 melanoma
# EKVX NSCLC = tested on: EKVX NSCLC
# SN12C renal = tested on: SN12C renal
# UO-31 renal = tested on: UO-31 renal
# TK-10 renal = tested on: TK-10 renal
# ACHN renal = tested on: ACHN renal
# CAKI-1 renal = tested on: CAKI-1 renal
# A498 renal = tested on: A498 renal
# CCRF-CEM leukemia = tested on: CCRF-CEM leukemia
# MOLT-4 leukemia = tested on: MOLT-4 leukemia
# SK-MEL-5 melanoma = tested on: SK-MEL-5 melanoma
SMILES,growth (HCT-15 colon),growth (HT29 colon),growth (SNB-75 CNS) [%],growth (SNB-19 CNS) [%],growth (U251 CNS) [%],growth (PC-3 prostate),growth (UACC-62 melanoma) [%],growth (LOX IMVI melanoma),growth (SK-MEL-28 melanoma) [%],growth (SK-MEL-2 melanoma),growth (EKVX NSCLC) [%],growth (SN12C renal),growth (UO-31 renal),growth (TK-10 renal) [%],growth (ACHN renal),growth (CAKI-1 renal),growth (A498 renal),growth (CCRF-CEM leukemia) [%],growth (MOLT-4 leukemia),growth (SK-MEL-5 melanoma) [%]
N#Cc1cccc(NC(=O)c2cc(-c3ccc(F)cc3F)ccc2O)c1,13.3%,104%,11.5,13.7,13,20.3%,13.7,13.2%,25.6,-6.68% (active),89.4,4.26% (active),-11.4% (active),21.9,7.33% (active),3.62% (active),-33.2% (active),27.4,11.8%,–
C=C(C)[C@@H]1CC[C@]2(N=C=O)CC[C@]3(C)[C@H](CC[C@@H]4[C@@]5(C)Cc6c([nH]c7ccccc67)C(C)(C)[C@@H]5CC[C@]43C)[C@@H]12,47%,98.5%,79.8,91.4,65.4,40.3%,101,–,106,–,89,72.4%,64.8%,21.1,99%,69.9%,137%,67.6,61.4%,–
Cc1cccc2c3c(sc12)C(c1ccc(F)cc1)C(C#N)=C(N)O3 (stereo unspecified),8.13% (active),9.55% (active),23.4,23.8,25.5,8.46% (active),24.9,9.86% (active),62,50.1%,52.6,25.2%,36.7%,78.8,24.8%,-0.939% (active),4.47% (active),13.8,12.5%,–
CN1C(=O)CNC(=O)[C@H](NC(=O)c2nc3ccccc3cc2O)CSSC[C@H]1C(=O)NCCCc1nc2ccccc2cc1O,93.3%,17.7%,151,100,69.1,44.7%,18.9,–,61.9,–,85.4,73.4%,62.6%,75,82.3%,107%,118%,14.3,-4.7% (active),35.2
Cc1cc(N2CCCC2)nc(N(CCCNc2ccnc3cc(Cl)ccc23)Cc2ccccn2)n1,32.3%,11.2%,77.4,65.9,55.3,52%,79.8,32.3%,69.8,71.7%,66.2,52%,5.6% (active),80.3,80.8%,84.4%,42%,55,46.7%,–
NC(=O)Nc1ccc2ncnc(Nc3ccc(Cl)cc3)c2c1,93.1%,91.6%,95,78.6,95.7,79%,87.9,95.5%,106,127%,22.4,81.9%,58%,26.5,–,40.1%,43.4%,96,71.2%,–
COc1cc(Nc2nc(NCCN)nc3cc[nH]c(=O)c23)cc(OC)c1,102%,73.6%,90.3,102,85.8,113%,57.2,51.8%,102,30.8%,87.5,70.3%,112%,95.3,99%,94.1%,111%,68.6,74.4%,–
Nc1nc(Cl)cc(=O)n1Cc1ccccc1,98.3%,103%,82.3,93.7,101,95.7%,88.6,92.1%,108,105%,94.1,90.9%,82.9%,92.7,107%,85.3%,99.4%,98.7,86.8%,–
O=C1c2cccc3cccc(c23)C(=O)N1Nc1nc(NC2CCCCC2)nc(N2CCOCC2)n1,93.1%,107%,88.9,91,97.5,98.2%,89.1,91.1%,101,109%,90,93.9%,69.1%,129,89.7%,76.5%,127%,90.1,90%,–
COc1ccc2cc(C(C)C(=O)Nc3ccc(-c4n[nH]c(=S)n4C4CCCCC4)cc3)ccc2c1 (stereo unspecified),54.3%,85.1%,67,80,56.8,39.2%,58.3,70.7%,75.6,77%,70.5,73.4%,-79.3% (active),95.9,73.4%,44.7%,77.3%,64.4,55.9%,–
OC(c1ccccc1)C(NC(Cc1ccccc1)c1ccccc1)c1ccccc1 (stereo unspecified),89.2%,71.3%,90.9,87.6,86.4,80.5%,69.4,89.2%,97.8,93.1%,92,87.1%,72.2%,92.2,90.7%,77.4%,74.6%,93.3,–,–
[O-][n+]1c2ccccc2[n+]([O-])c2c3ccccc3[nH]c21,78.7%,77.3%,82.6,85,53.2,66.4%,20.7,98.3%,117,61.9%,30.8,81.3%,70%,41,87.5%,–,-38.5% (active),82.3,98.8%,–
CC(=O)OC[C@H]1OC(Sc2sc(C(=O)c3ccc(C)cc3)c(N)c2-c2nc3ccccc3s2)[C@H](OC(C)=O)[C@@H](OC(C)=O)[C@@H]1OC(C)=O (stereo partly specified),59.5%,69%,25.4,74.4,59.5,63.2%,55.8,54.5%,76.4,93.6%,75,41.9%,25.7%,99.3,23.1%,53.7%,98.9%,60.5,80%,–
COc1ccc([C@H]2c3cc(OC)c(OC)cc3C=C(C=O)C2CO)cc1OC (stereo partly specified),43.1%,19%,15.8,50.9,36.2,29%,33.9,46.3%,55.3,20.8%,91.2,68%,68.4%,73.4,57.8%,52.4%,104%,56.4,49.5%,–
CCCCNC(=O)Oc1ccc(/C(=C(\C)c2ccc(Cl)cc2)c2ccc(OCCN3CCCCC3)cc2)cc1,23.8%,10.9%,80.3,93.5,59.3,63.8%,83,79.8%,80.1,98.6%,76.9,80.5%,58.8%,87,–,92.5%,85.2%,72.7,65.5%,–
c1ccc2c(c1)Nc1ccncc1S2,99.7%,90.5%,86.3,107,102,91.2%,96.8,85.8%,128,119%,73.1,97.6%,78.5%,109,94.2%,61.2%,80.7%,117,142%,–
O=C1NC(=O)C(Cn2cnc3ccccc32)N1 (stereo unspecified),101%,105%,85.7,95.5,101,95%,98.5,97.8%,104,107%,100,98.6%,92.6%,99.6,99.8%,101%,76.6%,102,99.6%,–
